{"source": "PubChem BioAssay AID2685", "about": "(National Center for Advancing Translational Sciences (NCATS), 2010)", "note": "Among all 320,000 compounds or so, about 2,100 (0.66%) were called active. Inconclusive results (about 53%) are left out. The call rests on the fitted dose curve; in most records, active means well fitted inhibition curve with a large enough effect in the signal ratio, with a control signal flat (not every such curve was filed as active); inconclusive means small, poorly fitted or top-dose-only effect, or effect the other way, or a change in a side signal; inactive means flat fitted curve, though single readings scatter; the % refers to the signal ratio. The full list was thinned out, with actives kept by preference. Potency means the concentration at half of the fitted maximal effect.", "data": [{"assay": "qHTS Assay for Lipid Storage Modulators in Drosophila S3 Cells;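 on cell number change: cells counted by Cell Tracker Red CMTPX staining in the red channel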; on lipid storage change, negative = inhibition: on the % scale 0 is the no-effect control and ±100 the full control effect", "settings": "BODIPY lipid droplet fluorescence, 18-24 h, cells fed with added oleic acid; cell number change: measured here: cell count max response; series mostly up to 46.1 µM; lipid storage change, negative = inhibition: at the top concentration", "how_it_was_run": "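Drosophila S3 cells loaded with oleic acid (400 uM, as added) and compounds at several concentrations; lipid droplets imaged by 488-nm laser-scanning cytometry, 500–530 nm intensity and object ratio to cell channel. Percent activity normalized to 20 uM Triacsin C.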", "units": {"cell number change": "%"}, "values": [{"compound": "Nc1c(N(CCC2=CCCCC2)C(=O)C2CC2)c(=O)[nH]c(=O)n1Cc1ccccc1", "lipid storage change, negative = inhibition": "-4.29% (inactive)", "cell number change": 10.2}, {"compound": "Cc1cccc(-n2c(=S)[nH]c3nc4c(cc3c2=O)COC(C)(C)C4)c1", "outcome": "inactive", "cell number change": 18.9}, {"compound": "N#Cc1ccc(C(=O)OCCCc2cc3ccccc3c(=O)o2)cc1", "lipid storage change, negative = inhibition": "9.51% (inactive)", "cell number change": 18}, {"compound": "c1ccc2c(c1)nnn2CNc1nccs1", "lipid storage change, negative = inhibition": "11.7% (inactive)", "cell number change": -2.46}, {"compound": "O=C(CCc1nnc2ccc(NCc3ccccc3Cl)nn12)NC1CCCC1", "lipid storage change, negative = inhibition": "2.54% (inactive)", "cell number change": 3.96}, {"compound": "Cc1[nH]n(-c2ccccc2)c(=O)c1N=Nc1ccccc1C(=O)N1CCOCC1", "outcome": "inactive", "cell number change": -24.3}, {"compound": "Cc1nc([N+](=O)[O-])cn1-c1ccc(N)cc1", "outcome": "inactive", "cell number change": -2.93}, {"compound": "COc1ccccc1C(=O)COC(=O)c1ccc(Cl)nc1", "lipid storage change, negative = inhibition": "2.34% (inactive)", "cell number change": -5.19}, {"compound": "Cc1ccc(NS(=O)(=O)c2cc(C(=O)O)ccc2Cl)c(C)c1", "outcome": "inactive", "cell number change": -3.54}, {"compound": "COc1ccc(C(C(=O)NCCC(C)C)N(CCO)C(=O)c2snc(C(N)=O)c2N)cc1", "note": "(stereo unspecified)", "lipid storage change, negative = inhibition": "-5.21% (inactive)", "cell number change": -7.09}, {"compound": "CCCC1(c2ccccc2)NC(=O)N(CC(=O)c2[nH]c(C)c(C(=O)OCC)c2C)C1=O", "note": "(stereo unspecified)", "Potency": "8.2 µM (active)", "cell number change": -26.5}, {"compound": "O=C(CCCCCNC(=O)N1CCn2c1nc1ccccc12)N[C@@H](C(=O)O)c1ccccc1", "lipid storage change, negative = inhibition": "7.77% (inactive)", "cell number change": -11.9}, {"compound": "COc1ccc(N2CCN(CC(=O)Nc3cccc(S(=O)(=O)N4CCOCC4)c3)CC2)cc1", "Potency": "16.4 µM (active)", "cell number change": -21.6}, {"compound": "Cc1cc(Br)cc(C)c1NC(=O)c1ccc(C#N)cc1F", "lipid storage change, negative = inhibition": "-22.4% (inactive)", "cell number change": 3.82}, {"compound": "CC(C)(CO)N=C1NS(=O)(=O)c2cc([N+](=O)[O-])ccc21", "lipid storage change, negative = inhibition": "0.321% (inactive)", "cell number change": 2.18}, {"compound": "C/C(=N/Nc1ccccc1[N+](=O)[O-])c1ccc([N+](=O)[O-])cc1", "lipid storage change, negative = inhibition": "7.53% (inactive)", "cell number change": 22.2}, {"compound": "COCCN(CC1CCCN(C2Cc3ccccc3C2)C1)C(=O)CCC(F)(F)F", "note": "(stereo unspecified)", "lipid storage change, negative = inhibition": "-0.431% (inactive)", "cell number change": 20.2}, {"compound": "CC(=O)c1c(COC(=O)c2ccc(Cl)cc2)nc2ccccc2[n+]1[O-]", "lipid storage change, negative = inhibition": "0.115% (inactive)", "cell number change": 15.2}, {"compound": "O=C(c1ccccc1)N1CCN(C2CCCCCC2)CC1", "Potency": "25.9 µM (active)", "cell number change": -3.45}, {"compound": "CCOC(=O)C1CCN(C(=O)CCCn2nc(CC)n3c(cc4occc43)c2=O)CC1", "outcome": "inactive", "cell number change": -12.6}, {"compound": "CCS(=O)(=O)Nc1ccc(C2=NN(S(=O)(=O)c3ccc(F)cc3)C(c3ccco3)C2)cc1", "note": "(stereo unspecified)", "outcome": "inactive", "cell number change": 4.44}, {"compound": "O=S(=O)(NCc1ccccn1)C(F)(F)F", "lipid storage change, negative = inhibition": "-17.1% (inactive)", "cell number change": 15.5}, {"compound": "COCc1nnc(NC(=O)CSc2ccccc2)s1", "lipid storage change, negative = inhibition": "7.39% (inactive)", "cell number change": -1.84}, {"compound": "O=C(Nc1ccccc1C(=O)NCCCN1CCOCC1)c1ccc(F)cc1F", "lipid storage change, negative = inhibition": "0.737% (inactive)", "cell number change": 3.6}, {"compound": "O=C(NCCN1CCN(C(=O)c2cccc([N+](=O)[O-])c2)CC1)C(=O)NCc1ccc(Cl)cc1", "Potency": "6.51 µM (active)", "cell number change": -18.5}, {"compound": "Cc1nnc(NC(=O)CSc2ccc(-c3ccco3)nn2)s1", "lipid storage change, negative = inhibition": "1.52% (inactive)", "cell number change": 17.1}, {"compound": "CSc1nsc(SCC(=O)Nc2nncs2)n1", "lipid storage change, negative = inhibition": "1.82% (inactive)", "cell number change": 10.5}, {"compound": "COCc1cc(C)nc(SCC(=O)Nc2ccc(N3CCOCC3)cc2)c1C#N", "lipid storage change, negative = inhibition": "3.29% (inactive)", "cell number change": 5.82}, {"compound": "O=C(Nc1nc(-c2ccccn2)cs1)c1ccco1", "lipid storage change, negative = inhibition": "-15% (inactive)", "cell number change": -10.5}, {"compound": "O=C(Oc1ccccc1)c1ccccc1OS(=O)(=O)c1ccccc1", "Potency": "0.517 µM (active)"}, {"compound": "CSc1ccc(CCNC(=O)CN2C(=O)CCSc3ccccc32)cc1", "lipid storage change, negative = inhibition": "4.79% (inactive)", "cell number change": 2.42}, {"compound": "S=C(NCCc1ccccc1)N1CCn2cccc2C1c1ccncc1", "note": "(stereo unspecified)", "Potency": "7.31 µM (active)", "cell number change": 15.3}, {"compound": "Cc1ccsc1C(=O)OCC(=O)NC1CCCC1", "Potency": "0.517 µM (active)", "cell number change": -11}, {"compound": "COc1cccc(-c2nn(-c3ccc(C)cc3)cc2C(=O)N(C)CC(=O)Nc2cccc(F)c2)c1", "Potency": "6.51 µM (active)", "cell number change": -27.2}, {"compound": "C/C(=C/Cc1c(O)cc2oc(C)cc(=O)c2c1O)COC1OC(CO)C(O)C(O)C1O", "note": "(stereo unspecified)", "lipid storage change, negative = inhibition": "-5.08% (inactive)", "cell number change": 6.97}, {"compound": "O=C(O)C1CC1C(=O)N1CCN(c2ccc(Cl)c(Cl)c2)CC1", "note": "(stereo unspecified)", "lipid storage change, negative = inhibition": "3.52% (inactive)", "cell number change": 16.3}, {"compound": "O=C(/C=C/N1CCN(Cc2ccccc2)CC1)C(F)(F)F", "cell number change": 4.65, "lipid storage change, negative = inhibition": "-0.119% [at 9.22 µM] (inactive)"}, {"compound": "COC(=O)c1cccc(C23CC4(C2)[C@H](CN(Cc2cccnc2)[C@@H]4c2ccccc2)C3c2ccc(Cl)nc2)c1", "note": "(stereo partly specified)", "lipid storage change, negative = inhibition": "16.4% (inactive)", "cell number change": 17.9}, {"compound": "CC(=O)c1cc(-c2ccccc2)n(CC(=O)NC2CCCC2)c1C", "lipid storage change, negative = inhibition": "-17.9% (inactive)", "cell number change": -1.74}, {"compound": "COc1ccc(-n2c(=O)c(CCC(=O)NCCc3ccccc3F)nc3ccccc32)cc1", "Potency": "18.4 µM (active)", "cell number change": 2.07}, {"compound": "COC(=O)c1ccc(NS(=O)(=O)c2ccc(OC)cc2)cc1", "outcome": "inactive"}, {"compound": "O=C(CN1C(=O)S/C(=C/c2ccc(N3CCOCC3)cc2)C1=O)N1CCOCC1", "lipid storage change, negative = inhibition": "-1.55% (inactive)", "cell number change": 13.3}, {"compound": "O=C(NCCc1c[nH]c2ccccc12)C(=O)NCC(c1ccco1)N1CCN(c2ccccc2)CC1", "note": "(stereo unspecified)", "lipid storage change, negative = inhibition": "20.1% (inactive)", "cell number change": -12.5}, {"compound": "CCO[C@@H]1OC(C(=O)N2CCN(Cc3ccc4c(c3)OCO4)CC2)=C[C@H](c2csc3ccccc23)[C@H]1CCCO", "lipid storage change, negative = inhibition": "1.93% (inactive)", "cell number change": -13}, {"compound": "CC1CN(C(=O)c2ccc(C(=O)c3ccccc3)cc2)CC(C)O1", "note": "(stereo unspecified)", "lipid storage change, negative = inhibition": "12.1% (inactive)", "cell number change": -18.7}, {"compound": "c1ccc(-c2csc3ncnc(NCC4COc5ccccc5O4)c23)cc1", "note": "(stereo unspecified)", "Potency": "1.84 µM (active)", "cell number change": -33.8}, {"compound": "Cc1ccc(NC(=O)CSc2nnc(-c3ccncc3)s2)cc1", "lipid storage change, negative = inhibition": "37.9% (inactive)", "cell number change": 5.56}, {"compound": "Cc1cc(C)c(S(=O)(=O)N2CCN(C(=O)N(C)C)CC2)c(C)c1", "lipid storage change, negative = inhibition": "-7.06% (inactive)", "cell number change": -11}, {"compound": "O=C(O)c1cccc(Nc2ncnc3ccc(Br)cc23)c1", "outcome": "inactive", "cell number change": -2.61}]}]}
